Source: PubChem BioAssay
MRP1 act: MRP-1 activation; AID 799; 140,000 tested, 0.61% active; viability increase, % at 10 µM; H69AR cells + doxorubicin, viability rescue, CellTiter-Glo;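 active = viability gain under doxorubicin at or above a set limit, the compound median plus 3 SD, cut at about 4.7% in these data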;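 also: MRP-1 overexpressing cells given doxorubicin 25 µM after compound pretreatment; 18-22 h compound pretreatment then 72 h with doxorubicin before readout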
MRP resist rev: reverses drug resistance mediated by MRP | H69AR cells + 2 uM doxorubicin, CellTiter-Glo, 72 h | differential viability (reversal), % at 10 µM | 85,000 tested, 0.04% active | AID 602;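 active = viability drop by adding the cancer drug above about 55%, with treated viability meeting a 40% cutoff, limit read from the data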;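 also: larger differential means the compound sensitizes cells more to doxorubicin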
DAT uptake mod: changed human dopamine transporter uptake under cocaine IC80; Q01959; LLC-PK1 hDAT cells, [14C]-dopamine uptake with cocaine IC80; actives deviate in either direction; B-score at 10 µM; 110,000 tested, 1.3% active; AID 449768;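 active = Z score or B-score, a plate-position-corrected score, falls beyond the plate's 99.7% confidence bounds, in either direction; inactive = both scores lie inside the 99.7% bounds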
Target sequence (Q01959 whole entry, looked up): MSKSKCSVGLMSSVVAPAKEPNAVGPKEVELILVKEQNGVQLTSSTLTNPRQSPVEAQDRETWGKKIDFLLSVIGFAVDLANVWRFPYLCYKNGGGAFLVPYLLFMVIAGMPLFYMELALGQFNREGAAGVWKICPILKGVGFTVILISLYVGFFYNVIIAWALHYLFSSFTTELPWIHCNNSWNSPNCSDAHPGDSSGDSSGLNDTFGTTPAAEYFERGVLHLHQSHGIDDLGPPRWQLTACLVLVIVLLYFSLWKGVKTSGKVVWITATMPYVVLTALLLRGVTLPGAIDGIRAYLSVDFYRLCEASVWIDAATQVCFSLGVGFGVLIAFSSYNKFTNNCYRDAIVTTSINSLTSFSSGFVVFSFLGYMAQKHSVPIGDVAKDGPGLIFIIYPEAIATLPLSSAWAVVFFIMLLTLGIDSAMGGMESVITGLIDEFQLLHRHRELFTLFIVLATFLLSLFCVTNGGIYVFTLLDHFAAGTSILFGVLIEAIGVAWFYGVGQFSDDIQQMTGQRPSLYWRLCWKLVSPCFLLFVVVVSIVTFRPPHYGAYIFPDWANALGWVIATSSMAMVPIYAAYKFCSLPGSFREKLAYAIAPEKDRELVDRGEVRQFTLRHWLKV
Large screens that a line does not name were inactive. An excerpt weighted towards active compounds, which were near 1.5% of everything screened.

Cn1ccnc1SCC(=O)Nc1cccc(O)c1	none
C/C(=N\NC(=O)c1c(Cl)cnn1C)c1ccc(NC(=O)c2ccncc2)cc1	none (no result: MRP resist rev, DAT uptake mod)
S=C1NC[C@H](c2ccccc2)N1CC1CCCCC1	none (no result: MRP1 act, MRP resist rev)
CCOC(=O)C1=C(C)NC(=O)NC1C(C)C (centres undefined)	none (no result: MRP1 act, MRP resist rev)
Cn1c(C(=O)Nc2ccc3c(c2)OCCO3)cc2sccc21	DAT uptake mod 2.24
Cc1cc2n(n1)C(c1ccc3c(c1)OCO3)Nc1c(C)cccc1-2 (centres undefined)	DAT uptake mod 3.52
CCOC(=O)/C=C/C(=O)Nc1ccccc1-c1ccccc1NC(=O)/C=C/C(=O)OCC	none (no result: MRP resist rev, DAT uptake mod)
CCOC(=O)C1=C(C)N(CCCC(=O)O)C(=O)NC1c1ccc(C(F)(F)F)cc1 (centres undefined)	none (no result: MRP1 act, MRP resist rev)
CCc1nnc(NC(=O)C2CCCN2S(=O)(=O)c2ccc(F)cc2)s1 (centres undefined)	MRP1 act 5.8
COc1cc(S(=O)(=O)Nc2cccc(C)c2)ccc1NC(=O)c1ccncc1	MRP1 act 5.2 (no result: MRP resist rev, DAT uptake mod)
Cc1cc(Cl)c2c(c1)[C@]1(C(=O)N2)[C@@H]2C(=O)N(Cc3ccccc3)C(=O)[C@@H]2[C@@H]2CCCN21	none
CCc1c(C)c2ccc(OCC(=O)N(C)C)c(C)c2oc1=O	none
O=C(Cc1ccc(-n2c(=O)[nH]c3ccsc3c2=O)cc1)N1CCN(c2ccc(Cl)cc2)CC1	MRP1 act 5.0 (no result: MRP resist rev, DAT uptake mod)
COc1ccc(C)cc1NC(=O)C(C)N(c1ccc(C)cc1)S(C)(=O)=O (centres undefined)	DAT uptake mod 2.73
CCCSc1ccc2nc(-c3ccccc3)cn2c1	none (no result: MRP resist rev, DAT uptake mod)
Cc1ccc(C2=NC3(CCCCC3)NC2=S)cc1	none (no result: MRP resist rev, DAT uptake mod)
Cc1c(NC(=O)c2ccccc2)c(=O)n(-c2ccccc2)n1C	none
Cc1ccc(CNC(=O)c2ccc(Cl)cc2[N+](=O)[O-])cc1	none (no result: MRP resist rev)
O=C(N/N=C/c1c(O)ccc2ccccc12)c1[nH]ncc1Br	none (no result: MRP resist rev, DAT uptake mod)
CCOC(=O)N1CCN(C(=O)C(NC(=O)C2CCC(C)CC2)C(C)C)CC1 (centres undefined)	none
CC1CCN(c2ccc(/C=N/n3nnnc3N)cc2[N+](=O)[O-])CC1	none (no result: MRP resist rev)
CCC(C(=O)NCc1ccc(F)cc1)N(Cc1ccco1)C(=O)c1snc(C(N)=O)c1N (centres undefined)	DAT uptake mod 4.26
O=C(Nc1ccc(OC(F)F)c(Cl)c1)Nc1ccc2c(c1)OCO2	DAT uptake mod -7
COc1ccc(S(=O)(=O)n2nc(OC(=O)c3cccs3)cc2NC(=O)c2cccs2)cc1	none (no result: MRP1 act, MRP resist rev)
CC(C)=N/N=C(\c1cccc([N+](=O)[O-])c1)C12CN3CN(CN(C3)C1)C2	none (no result: MRP resist rev, DAT uptake mod)
N#CC(c1ccc(Cl)cc1)c1ccc2c(C(F)(F)F)cc(C(F)(F)F)nc2n1 (centres undefined)	DAT uptake mod -3.65
COC(=O)C(CC(C)C)NC(=O)CSc1nc(-c2ccccc2)c(C#N)c(=O)[nH]1 (centres undefined)	MRP1 act 10.8
FC(F)(F)c1ccc(N2CCN(c3ncnc4c3nnn4Cc3ccccc3Cl)CC2)cc1	none
Cn1c(-c2sccc2OCc2ccccc2)n[nH]c1=S	DAT uptake mod -10.4 (no result: MRP resist rev)
Cc1ccc(/C(O)=C2/C(=O)C(=O)N(CCCn3ccnc3)C2c2ccccn2)cc1 (centres undefined)	none (no result: DAT uptake mod)
COC(=O)[C@@H]1C[C@H]2CC[C@H](O)C[C@H]2N1Cc1ccc(Cl)cc1	none (no result: MRP1 act, MRP resist rev)
CCC(Sc1nc2ccccc2[nH]1)C(=O)Nc1cc(C)on1 (centres undefined)	none
COC(=O)C1(Cc2ccc(O)cc2)OC(=O)C(O)=C1c1ccc(O)cc1 (centres undefined)	none (no result: MRP1 act, MRP resist rev)
CN1CCN(C(=O)CSc2ccc(C(F)(F)F)cc2[N+](=O)[O-])CC1	none (no result: MRP resist rev, DAT uptake mod)
Cc1ccc(-c2n[nH]c3c2CCC3)cc1	none
COc1cccc(C(=O)N/N=C/c2cn[nH]c2-c2ccc(OC)cc2OC)c1	none (no result: MRP resist rev)
Cc1ccccc1NC(=S)NC(NC(=O)COc1ccccc1)C(Cl)(Cl)Cl (centres undefined)	none (no result: MRP resist rev)
CCn1cc(C(=O)NCc2cccs2)c(=O)c2ccc(C)nc21	DAT uptake mod 2.89
COC(=O)c1sccc1NC(=S)N1CC(C)CC(C)C1 (centres undefined)	none
Cn1c(CNc2ccc(Cl)cc2)nnc1SCc1ccccc1	none
Cc1ccc(S(=O)(=O)NC(CCc2ccccc2)CC(=O)C(C)(C)C)cc1 (centres undefined)	none (no result: MRP resist rev)
COc1ccc(NC(=O)C(C)N(c2ccc(C)cc2)S(C)(=O)=O)cc1 (centres undefined)	none
C=CCOc1c(CNc2ccc(C(=O)O)cc2)cccc1OCC	MRP1 act 6.7 (no result: MRP resist rev)
O=C(CSCc1ccc(Cl)cc1Cl)Nc1nccs1	none (no result: MRP resist rev, DAT uptake mod)
Cc1cc(N2C(=O)C3CC=CC(C)C3C2=O)no1 (centres undefined)	DAT uptake mod -9.36
O=C(Cn1nnc(-c2ccc(CN3CCOCC3)cc2)n1)Nc1nc(-c2ccccc2)cs1	DAT uptake mod -9.6
CC(=O)NC(Cc1ccccc1C)C(=O)NC1CCN(c2ncccc2[N+](=O)[O-])CC1 (centres undefined)	none (no result: MRP resist rev, DAT uptake mod)
COc1ccc(-n2nnnc2SCc2nc3ccccc3s2)cc1	DAT uptake mod 4.1
CCOC(=O)C(C)c1nc2ccccc2[nH]c1=O (centres undefined)	none
